Source: PubChem BioAssay AID1159580 (chemical genetic matrix, 2015)
In all, about 5,500 compounds went through this assay and about 2,000 (36%) were called active. Inconclusive results (about 18%) are left out. No stated cut-off is given here; in the data, active means normalized growth mostly below about 0.91 (no sharp cut-off); inconclusive means no clear call, values can overlap the other calls; inactive means mostly above about 0.92. This is one part of the list.

Assay: chemical genetic growth profiling, strain panel (AID 1159580);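 further: tested at 20 µM; growth read once vehicle control cultures reached saturation at 30 °C; 1 = growth at the plate median or of vehicle wells; lower values mean less growth of the strain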
Conditions: growth OD

Measured: normalized growth

CCc1ccc2c(O)c3c(cc2c1C(=O)OC)C(=O)c1c(O)ccc(O)c1C3=O
active: S. cerevisiae deletion strains, locus YMR058W, strain fet3, active compounds read low 0.762
inactive: S. cerevisiae deletion strains, locus YJR066W, strain TOR1, active compounds read low 0.895 | S. cerevisiae deletion strains, locus YJR075W, strain HOC1, active compounds read low 0.981 | S. cerevisiae deletion strains, locus YKL068W, active compounds read low 0.99 | S. cerevisiae deletion strains, locus YKL085W, strain MDH1 (second series), active compounds read low 1.05 | S. cerevisiae deletion strains, locus YKL085W, strain MDH1, active compounds read low 1.05 | S. cerevisiae deletion strains, locus YKL160W, strain elf1, active compounds read low 0.996 | S. cerevisiae deletion strains, locus YKR001C, strain vps1, active compounds read low 0.99 | S. cerevisiae deletion strains, locus YKR026C, strain gcn3, active compounds read low 0.979 | S. cerevisiae deletion strains, locus YKR091W, strain srl3, active compounds read low 0.995 | S. cerevisiae deletion strains, locus YLL001W, strain dnm1, active compounds read low 0.973 | S. cerevisiae deletion strains, locus YLL026W, active compounds read low 0.983 | S. cerevisiae deletion strains, locus YLL041C, strain sdh2, active compounds read low 0.999 | S. cerevisiae deletion strains, locus YLR027C, strain aat2, active compounds read low 0.994 | S. cerevisiae deletion strains, locus YLR039C, strain RIC1, active compounds read low 0.961 | S. cerevisiae deletion strains, locus YLR058C, strain SHM2, active compounds read low 0.956 | S. cerevisiae deletion strains, locus YLR102C, strain apc9, active compounds read low 0.999 | S. cerevisiae deletion strains, locus YLR113W, strain HOG1, active compounds read low 0.988 | S. cerevisiae deletion strains, locus YLR221C, strain rsa3, active compounds read low 0.969 | S. cerevisiae deletion strains, locus YLR258W, strain gsy2, active compounds read low 0.989 | S. cerevisiae deletion strains, locus YLR262C, strain YPT6 (second series), active compounds read low 0.956 | S. cerevisiae deletion strains, locus YLR262C, strain YPT6, active compounds read low 0.95 | S. cerevisiae deletion strains, locus YLR268W, strain sec22, active compounds read low 0.98 | S. cerevisiae deletion strains, locus YLR320W, strain mms22, active compounds read low 0.98 | S. cerevisiae deletion strains, locus YLR330W, strain CHS5, active compounds read low 1 | S. cerevisiae deletion strains, locus YLR342W, strain FKS1 (second series), active compounds read low 0.977 | S. cerevisiae deletion strains, locus YLR342W, strain FKS1, active compounds read low 0.968 | S. cerevisiae deletion strains, locus YLR357W, strain rsc2, active compounds read low 0.878 | S. cerevisiae deletion strains, locus YLR370C, strain arc18, active compounds read low 0.949 | S. cerevisiae deletion strains, locus YLR371W, strain rom2, active compounds read low 0.995 | S. cerevisiae deletion strains, locus YLR384C, strain iki3, active compounds read low 1 | S. cerevisiae deletion strains, locus YLR418C, strain cdc73, active compounds read low 0.932 | S. cerevisiae deletion strains, locus YML016C, strain PPZ1, active compounds read low 0.983 | S. cerevisiae deletion strains, locus YML032C, strain rad52, active compounds read low 0.932 | S. cerevisiae deletion strains, locus YML120C, strain ndi1, active compounds read low 0.999 | S. cerevisiae deletion strains, locus YML124C, strain tub3, active compounds read low 0.998 | S. cerevisiae deletion strains, locus YMR078C, strain ctf18, active compounds read low 0.997 | S. cerevisiae deletion strains, locus YMR125W, strain sto1, active compounds read low 1.01 | S. cerevisiae deletion strains, locus YMR129W, active compounds read low 0.966 | S. cerevisiae deletion strains, locus YMR205C, strain PFK2, active compounds read low 0.984 | S. cerevisiae deletion strains, locus YMR223W, strain ubp8, active compounds read low 0.933 | S. cerevisiae deletion strains, locus YMR231W, strain pep5, active compounds read low 0.995 | S. cerevisiae deletion strains, locus YMR307W, strain GAS1, active compounds read low 0.998 | S. cerevisiae deletion strains, locus YNL067W, strain RPL9B, active compounds read low 0.973 | S. cerevisiae deletion strains, locus YNL071W, strain lat1, active compounds read low 1 | S. cerevisiae deletion strains, locus YNL153C, strain GIM3, active compounds read low 0.954 | S. cerevisiae deletion strains, locus YNL183C, strain NPR1, active compounds read low 0.908 | S. cerevisiae deletion strains, locus YNL209W, strain ssb2, active compounds read low 0.981 | S. cerevisiae deletion strains, locus YNL233W, strain BNI4, active compounds read low 0.98 | S. cerevisiae deletion strains, locus YNL248C, strain rpa49, active compounds read low 0.961 | S. cerevisiae deletion strains, locus YNL250W, strain rad50, active compounds read low 0.972 | S. cerevisiae deletion strains, locus YNL271C, strain bni1, active compounds read low 0.965 | S. cerevisiae deletion strains, locus YNL298W, strain CLA4, active compounds read low 0.985 | S. cerevisiae deletion strains, locus YNL307C, strain MCK1, active compounds read low 1 | S. cerevisiae deletion strains, locus YNL322C, strain KRE1 (second series), active compounds read low 0.979 | S. cerevisiae deletion strains, locus YNR049C, strain mso1, active compounds read low 0.967 | S. cerevisiae deletion strains, locus YNR052C, strain pop2, active compounds read low 0.984 | S. cerevisiae deletion strains, locus YOL006C, strain TOP1, active compounds read low 1.07 | S. cerevisiae deletion strains, locus YOL012C, strain htz1 0.673 | S. cerevisiae deletion strains, locus YOL147C, strain pex11, active compounds read low 1.01 | S. cerevisiae deletion strains, locus YOR001W, strain rrp6, active compounds read low 0.973 | S. cerevisiae deletion strains, locus YOR061W, strain CKA2, active compounds read low 0.957 | S. cerevisiae deletion strains, locus YOR069W, strain VPS5, active compounds read low 0.999 | S. cerevisiae deletion strains, locus YOR070C, strain gyp1, active compounds read low 0.988 | S. cerevisiae deletion strains, locus YOR080W, strain dia2, active compounds read low 0.991 | S. cerevisiae deletion strains, locus YOR083W, strain WHI5, active compounds read low 0.98 | S. cerevisiae deletion strains, locus YOR106W, strain vam3, active compounds read low 0.964 | S. cerevisiae deletion strains, locus YOR136W, strain idh2, active compounds read low 1.01 | S. cerevisiae deletion strains, locus YOR144C, strain elg1, active compounds read low 0.993 | S. cerevisiae deletion strains, locus YOR184W, strain ser1, active compounds read low 0.965 | S. cerevisiae deletion strains, locus YOR231W, strain MKK1, active compounds read low 0.965 | S. cerevisiae deletion strains, locus YOR265W, strain rbl2, active compounds read low 0.987 | S. cerevisiae deletion strains, locus YOR270C, strain vph1, active compounds read low 0.827 | S. cerevisiae deletion strains, locus YOR290C, strain snf2, active compounds read low 0.929 | S. cerevisiae deletion strains, locus YOR316C, strain cot1, active compounds read low 0.992 | S. cerevisiae deletion strains, locus YPL051W, strain arl3, active compounds read low 0.953 | S. cerevisiae deletion strains, locus YPL078C, strain atp4, active compounds read low 0.977 | S. cerevisiae deletion strains, locus YPL106C, strain sse1, active compounds read low 0.974 | S. cerevisiae deletion strains, locus YPL240C, strain hsp82, active compounds read low 0.983 | S. cerevisiae deletion strains, locus YPL241C, strain CIN2, active compounds read low 0.99 | S. cerevisiae deletion strains, locus YPL256C, strain CLN2, active compounds read low 1.03 | S. cerevisiae deletion strains, locus YPR119W, strain clb2, active compounds read low 1 | S. cerevisiae deletion strains, locus YPR141C, strain kar3, active compounds read low 0.979 | S. cerevisiae deletion strains, locus YPR163C, strain tif3, active compounds read low 1.01 | S. cerevisiae deletion strains, locus YPR167C, strain met16, active compounds read low 0.965 | S. cerevisiae deletion strains, strain wtn01, active compounds read low 1 | S. cerevisiae strains, strain wild type, active compounds read low 0.971
